In experiment [1] the target is T1, Protein deacetylase HDAC6 (Homo sapiens) (UniProt Q9UBN7).
T1 sequence (whole entry): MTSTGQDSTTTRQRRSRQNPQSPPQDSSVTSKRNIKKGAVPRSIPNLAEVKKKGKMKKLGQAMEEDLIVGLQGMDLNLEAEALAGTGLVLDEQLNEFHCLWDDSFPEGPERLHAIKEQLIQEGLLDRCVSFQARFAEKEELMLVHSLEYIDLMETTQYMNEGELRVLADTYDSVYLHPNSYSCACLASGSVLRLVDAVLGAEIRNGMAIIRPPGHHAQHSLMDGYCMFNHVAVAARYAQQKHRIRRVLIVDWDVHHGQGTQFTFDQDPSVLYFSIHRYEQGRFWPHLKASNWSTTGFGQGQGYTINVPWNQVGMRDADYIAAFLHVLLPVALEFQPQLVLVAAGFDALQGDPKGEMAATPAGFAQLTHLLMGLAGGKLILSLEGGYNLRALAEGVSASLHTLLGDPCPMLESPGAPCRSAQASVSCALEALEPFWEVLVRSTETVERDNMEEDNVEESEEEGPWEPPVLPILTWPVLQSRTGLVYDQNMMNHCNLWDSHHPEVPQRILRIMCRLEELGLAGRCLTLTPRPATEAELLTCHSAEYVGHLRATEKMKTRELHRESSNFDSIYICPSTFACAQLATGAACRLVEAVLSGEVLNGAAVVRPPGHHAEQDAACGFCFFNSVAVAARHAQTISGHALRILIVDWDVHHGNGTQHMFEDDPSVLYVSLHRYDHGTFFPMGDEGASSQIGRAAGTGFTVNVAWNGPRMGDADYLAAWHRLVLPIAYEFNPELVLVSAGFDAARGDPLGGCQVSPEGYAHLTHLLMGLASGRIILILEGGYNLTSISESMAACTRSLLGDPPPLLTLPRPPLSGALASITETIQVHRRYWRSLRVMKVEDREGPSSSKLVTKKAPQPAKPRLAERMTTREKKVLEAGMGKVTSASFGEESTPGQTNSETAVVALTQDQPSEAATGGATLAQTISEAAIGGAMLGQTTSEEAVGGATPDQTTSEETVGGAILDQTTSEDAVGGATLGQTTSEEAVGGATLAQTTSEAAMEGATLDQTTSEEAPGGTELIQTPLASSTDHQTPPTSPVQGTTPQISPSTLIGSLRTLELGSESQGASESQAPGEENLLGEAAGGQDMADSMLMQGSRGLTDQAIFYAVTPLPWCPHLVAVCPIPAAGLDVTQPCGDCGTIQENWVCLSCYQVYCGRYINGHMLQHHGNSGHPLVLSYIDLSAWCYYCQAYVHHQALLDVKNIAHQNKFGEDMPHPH
As to conditions: at 10 µM.

For experiment [2], the target named is Protein deacetylase HDAC6 (Homo sapiens) (UniProt Q9UBN7). To be noted: at 10 µM. The source holds these as a separate data set.

Where “and” joins values, the source holds several entries; their conditions need not be identical. Equal values may be shown once. In all, about 5,600 compounds went through this assay and about 150 (2.7%) showed an effect of 50% or more. The sample as a whole holds a higher share of strong results than the screen did.

Consider `Cc1cccc(NC(=O)CN2CCC(c3ccccn3)CC2)c1`, for which, in experiment [1], the inhibition (as a rule, the drop in the measured response relative to a control, in per cent) was 32%.
The same measure, in the same setting: the value for `CC(C)(C)c1cc(C(=O)/C(C#N)=N/Nc2cccc(Cl)c2)no1` was 7.67%.
`CN(C)c1ccc2c(c1)Sc1cc(N(C)C)ccc1N2`: the inhibition in experiment [1] was 32.3%.
As for `CN(C)Cc1ccc(S(=O)(=O)n2ccc(/C=C/C(=O)NO)c2)cc1`, the inhibition in experiment [1] worked out at 97.8%.
On the same count and under the same terms, the value for `O=C(NCc1ccc(F)cc1)N1CCN2C(=O)OC(c3ccccc3)(c3ccccc3)C2C1` (stereo not given) was -3.2%; that for `Nc1cc2c3ccccc3ccc2c2ccccc12` was 23.6%; that for `CC(C)NCC(O)COc1ccc(CC(N)=O)cc1` (stereo not given) was 8.69% and 11.7%.
In the case of `CCOc1ccc2nc(S(N)(=O)=O)sc2c1`, the inhibition in experiment [1] is 1.88%.
Still for that read-out and setting: with `O=c1c(-c2ccc(O)cc2)coc2cc(O)ccc12` the figure was 76%; with `CC1(C)OC[C@H](NC(=O)Nc2ccc(Br)cc2Br)[C@H](c2ccccc2)O1`, -0.73%.
Still for that read-out and setting: with `c1ccc(Cn2c(N3CCNCC3)nc3ccccc32)cc1` the figure was -7.7%; with `Nc1ccc(S(=O)(=O)Nc2ccccn2)cc1`, 2.21%; with `O=C1c2ccccc2C(=O)C1c1ccc(Br)cc1`, 86.8%.
Still for that read-out and setting: with `CCCCCCCCCCCCCCCC(=O)NCCO` the figure was -0.28%; with `FC(F)(F)c1ccc(Nc2ncnc3cc(-c4ncccc4C(F)(F)F)ccc23)cc1`, 6.46%; with `COc1ccc(Cc2cnc(N)nc2N)cc1OC`, -3.93%.
For the molecule `CC(C)(C)c1cc(C(=O)/C=C/c2ccc(C(=O)O)cc2)cc(C(C)(C)C)c1`, in experiment [1], the inhibition was 2.42%.
Regarding `CC1=NN(c2ccccc2)C(=O)C1`, the inhibition in experiment [1] is -3.47%.
For the molecule `CC(=O)OC1C[C@H]2C(C)(C)C(=O)C=C[C@]2(C)[C@H]2CC[C@@]3(C)[C@H](c4ccoc4)OC(=O)[C@H]4O[C@]43[C@]12C` (stereo not given in full), the inhibition in experiment [1] was -9.28%.
Same read-out and setting: the value for `Cc1ccnc(NS(=O)(=O)c2ccc(N)cc2)n1` was -3.6%.
Regarding `CNCCCC1(c2ccccc2)OC(C)(C)c2ccccc21` (stereo not given), the inhibition in experiment [1] was -1.2%.
As for OXALIPLATIN, CHEMBL414804, in experiment [2], the inhibition was -4.35%.
`Cc1ccc(C)c(OCCCC(C)(C)C(=O)O)c1`: in experiment [1], the inhibition stood at 4.07%.
With `COc1cc2c(=O)c(-c3ccc(O)cc3)coc2cc1O`, the inhibition in experiment [1] stood at 96.6%.
Still for that read-out and setting: the value for `CN1C(=O)N[C@H](Cc2c[nH]c3c(Cl)cccc23)C1=O` was 2.4%; that for `COc1ccc(-n2c(SCc3nc(-c4ccc(C)cc4)no3)nnc2-c2ccncc2)cc1` was -7.03%.
In the case of `COc1ccc(-c2oc3c(CC=C(C)C)c(O)cc(O)c3c(=O)c2O)cc1`, the inhibition in experiment [1] is 6.17%.
For the molecule `COc1ccc(OCC2c3cc(OC)c(OC)cc3CCN2C(=O)c2cccc(Cl)c2)cc1` (stereo not given), the inhibition in experiment [1] is -0.3%.
The same measure, in the same setting: with `CCCCc1nc2cc(/C=C/C(=O)NO)ccc2n1CCN(CC)CC` the figure was 97.3%; with `CSc1ccc(OCc2ncc([N+](=O)[O-])n2C)cc1`, 20.2%; with `O=C(Nc1ccc(C(O)(C(F)(F)F)C(F)(F)F)cc1)c1ccc(C(F)(F)F)cc1`, 0.41%.
As to `O=C(c1ccc2nccnc2c1)N1CCCCC1`, the inhibition in experiment [1] was -1.26%.
For the molecule `COc1cc2nc(N3CCN(C(=O)C4CCCO4)CC3)nc(N)c2cc1OC` (stereo not given), the inhibition in experiment [1] was determined as 79%.
On to `O=C(NC1CCC1)c1ccc(C#Cc2cccc(F)c2)nc1`, for which the inhibition in experiment [1] came to 24.9%.
In the case of `Cc1nc2ccccc2c(-c2ccc3c4c(ccnc24)CCO3)c1[C@H](OC(C)(C)C)C(=O)O`, in experiment [1], the inhibition came out at -1.87%.
In the case of `COc1cc(C(=S)N2CCOCC2)cc(OC)c1OC`, the inhibition in experiment [1] is 97.4%.
Still for that read-out and setting: with `CCCc1c(OCCCOc2ccc(OCC(=O)O)cc2)ccc(CC=O)c1O` the figure was -1.53%; with `COc1ccc(C(=O)NCc2ccc(OCCN(C)C)cc2)cc1OC`, -3.31%.
Still for that read-out and setting: the value for `CN[C@H](CNC(=O)N1CCC[C@@H]([C@@H](OCCNC(=O)OC)c2cccc(Cl)c2)C1)C[C@H]1CCCOC1` was 8.55%; that for `CSc1ccc(C(=O)N[C@@H]2CCCC[C@@H]2NC(=O)CNC(=O)c2cc(C(F)(F)F)ccc2NC(=O)NC(C)C)cc1` was -5.32%.
Same read-out and setting: with `O=C1c2c(O)ccc(O)c2C(=O)c2c(NCCNCCO)ccc(NCCNCCO)c21` the figure was 16%; with `Cc1ncc(CO)c(/C=N/NC(=O)c2ccncc2)c1O`, -0.7%.
With `CCN1C(=O)CNc2ncc(-c3ccc(-c4nc[nH]n4)nc3C)nc21`, the inhibition in experiment [1] is 0.29%.
`NS(=O)(=O)c1ccc(S(=O)(=O)Nc2cccc3c(Cl)c[nH]c23)cc1`: the inhibition in experiment [1] was determined as 79.5%.
Consider `Cc1nccc2[nH]c(=O)ccc12`, for which the inhibition in experiment [1] was -0.8%.
As for `N[C@@H](CC(=O)NO)C(=O)O`, the inhibition in experiment [1] is -1.74%.
On the same count and under the same terms, with `O=C1Nc2c(ccc(Cl)c2Cl)/C1=N\O` the figure was 1.23%; with `O=C(c1ccc(CN2CCOCC2)cc1)N1CCN(C2CC2)CC1`, 4.17%.
On the same count and under the same terms, the value for `COc1ccc(-c2cc(=S)ss2)cc1` was 67.3%; that for `N[C@H](C(=O)O)c1ccc(O)c(C(=O)O)c1` was -4.47%; that for `O=S(=O)(NCCCCCCc1ccccc1)c1cccc2c(Cl)cccc12` was -3.75%.
`Cc1c(-c2ccc(-c3ccccc3F)cc2)nc2ccc(F)cc2c1C(=O)O`: the inhibition in experiment [1] was -2.53%.
Same read-out and setting: the value for `Nc1nccc(/C=C/c2ccccc2)n1` was 96.2%; that for `Cc1cc(=O)oc2cc(O)ccc12` was -0.81%.
As for `O=C(Nc1ccc(Cl)cc1)Nc1cccc(-c2cccc(N3CCCC3)n2)c1`, in experiment [1], the inhibition was -4.23%.

Source of the values: ChEMBL document CHEMBL4808148, “HDAC6 screening dataset using tau-based substrate in an enzymatic assay yields selective inhibitors and activators” (2021).
